# Results taken from PubChem BioAssay (NCATS).
# Values joined by “and” are separate entries in the source; they are usually repeats but may differ in a detail not shown here. Equal values may be shown once. Inconclusive results are not listed. Active and inactive are the calls of the source. Unless noted, calls come from the whole dose curve.
# What was measured:
# [1] = molecular target: Bile acid receptor (Homo sapiens) (UniProt Q96RI1); experiment: qHTS assay for small molecule agonists of farnesoid X receptor signaling (AID 588527); conditions: HEK293T FXR-UAS-bla, beta-lactamase ratio, 16 h; activation: stronger effect = higher value;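 note: series mostly up to about 77 µM; 0% = vehicle basal and 100% = reference agonist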
# In short: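 Read-out: beta-lactamase reporter fluorescence with CCF4 substrate in GeneBLAzer FXR-UAS-bla HEK293T cells, after 16 h compound exposure at 37 C. Response scaled between DMSO basal (0%) and chenodeoxycholic acid at 100 uM (100%).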
# [2] = molecular target: Glucocorticoid receptor (Homo sapiens) (UniProt P04150); experiment: qHTS assay for small molecule agonists of glucocorticoid receptor signaling (AID 588532; active = well fitted curve in the direction sought with a large enough effect in the signal ratio, with a control signal flat; the % refers to the signal ratio;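 note: 100% = dexamethasone at 0.1 µM and 0% = DMSO only wells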); conditions: HeLa MMTV-bla, beta-lactamase ratio, agonist, 18 h; activation: stronger effect = higher value, percent of dexamethasone control, DMSO zero
# In short: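 Cells were plated and rested 3-5 h at 37 C, compounds were added in titration and incubated 18 h, then CCF4 substrate was loaded for 2 h at RT before reading blue/green fluorescence. EC50 came from Hill-equation fitting.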
# [3] = molecular target: Glucocorticoid receptor (Homo sapiens) (UniProt P04150); experiment: qHTS assay for small molecule antagonists of glucocorticoid receptor signaling (AID 588533; active = well fitted inhibition curve with a large enough effect in the signal ratio, with a control signal flat, not every such curve was filed as active; the % refers to the signal ratio; note: % is set by controls: 0 for no effect and ±100 for the full control effect)
# In short: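 Antagonist-mode qHTS: compound titrations added to GRE-bla HeLa cells, then dexamethasone 2 nM final; 18 h, 37 C. CCF4 FRET fluorescence normalized to dexamethasone and DMSO; IC50 from Hill fit.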
# [4] = molecular target: Thyroid hormone receptor beta (Homo sapiens) (UniProt P10828); experiment: qHTS assay for small molecule agonists of thyroid hormone receptor beta signaling (AID 588545)
# In short: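 Cells (2500/well) were seeded, incubated 4 hrs at 37 C, dosed with a compound series, incubated 18 hrs, loaded with CCF4 dye for 2 hrs at RT, then read for fluorescence. Data were scaled between DMSO (0%) and 10 nM T3 (100%).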
# [5] = qHTS assay for small molecule agonists of the antioxidant response element (ARE) signaling pathway (AID 651741; active = well fitted activation curve with a large enough effect in the signal ratio; the % refers to the signal ratio; note: potency is the fitted concentration of half-maximal effect)
# In short: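 HepG2 ARE-bla reporter cells, 2,000/well; 5 h settle at 37 C/5% CO2; compound pin transfer (23 nL, DMSO); 16 h at 37 C; LiveBLAzer B/G FRET substrate, 2 h RT; fluorescence intensity read.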
# [6] = qHTS assay for small molecule activators of the p53 signaling pathway (AID 651743; active = well fitted activation curve with a large enough effect in the signal ratio, not every such curve was filed as active; the % refers to the signal ratio; note: series mostly up to about 92 µM; % of control where 0% means no effect); conditions: HCT-116 p53RE-bla, beta-lactamase FRET ratio, 16 h; activation: stronger effect = higher value
# In short: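 Reporter: beta-lactamase driven by p53 response elements, stably integrated in HCT-116 cells. Cells seeded at 4,000/well, 5 h preincubation, compound (DMSO) 16 h at 37 C; B/G FRET substrate 2 h RT; fluorescence intensity read.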
# [7] = qHTS assay for environmental chemicals that activate the Aryl hydrocarbon Receptor (AhR) signaling pathway (AID 651777; active = well fitted curve in the direction sought with a large enough effect; an effect the other way counts as inactive or inconclusive; note: % of control where 0% means no effect; nearly all actives have a fitted effect of over 15% in size); conditions: 1A2-DRE human hepatoma cells, luciferase, 24 h; activation: stronger effect = higher value
# In short: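 Luminescence read-out: One-Glo added for 30 min at RT after 24 hr compound treatment (37 C, 5% CO2) of human hepatoma cells expressing a DRE/CYP1A2 promoter–luciferase reporter; increased signal indicates AhR activation.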
# [8] = molecular target: Peroxisome proliferator-activated receptor alpha (Homo sapiens) (UniProt Q07869); experiment: qHTS assay for small molecule agonists of the peroxisome proliferator-activated receptor alpha (PPARalpha) signaling pathway (AID 651778; active = well fitted curve in the direction sought with a large enough effect; an effect the other way counts as inactive or inconclusive; note: % of control where 0% means no effect); conditions: PathHunter PPARalpha complementation, chemiluminescence, 6 h; max response: stronger effect = higher value
# In short: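 Enzyme-fragment complementation assay in which ligand-bound PPARalpha translocates and forms an active enzyme that generates chemiluminescence. Cells were plated overnight, exposed to compound for 6 hr at 37 C, and then given detection reagent for 60 min at room temperature.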
# [9] = qHTS assay for small molecule agonists of the antioxidant response element (ARE) signaling pathway measured by Nrf2-dependant transcriptional activity (AID 720636; active = well fitted curve in the direction sought with a large enough effect in the repeat runs; an effect the other way counts as inactive or inconclusive; note: potency is the fitted concentration of half-maximal effect;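 for activation: HepG2 cells with an ARE-driven luciferase reporter; % of control where 0% means no effect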)
# In short: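 HepG2 ARE-luc reporter line, 1% dialyzed FBS; 6 hr attachment at 37 C, compound pinned in, 16 hr at 37 C/5% CO2; ONE-Glo, 30 min RT, luminescence read.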
# [10] = qHTS assay for cell viability of HEK293 cells (AID 743288; active = well fitted curve in the direction sought with a large enough effect; an effect the other way counts as inactive or inconclusive; note: nearly all actives have a fitted effect of over 50% in size; note: potency is the fitted concentration of half-maximal effect); conditions: ATP luminescence (CellTiter-Glo), 18 h; max response: stronger effect = lower value
# In short: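 Viable-cell counts were inferred from luciferase-based ATP content in HEK293 cells seeded at 2,000/well, pre-incubated ≥5 h, then dosed with DMSO-solubilised compounds for 18 h at 37 C.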
# [11] = qHTS assay for cell viability of the p53RE-bla HCT-116 cell line (AID 743292; active = well fitted curve in the direction sought with a large enough effect; an effect the other way counts as inactive or inconclusive; note: nearly all actives have a fitted effect of over 55% in size; note: potency is the fitted concentration of half-maximal effect)
# In short: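 Luminescent ATP quantitation (CellTiter-Glo) served as the viability read-out; reagent was added after 16 h compound exposure at 37 C and read after 30 min at room temperature. Cells: p53RE-bla HCT-116, 4,000 per well.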
# [12] = qHTS assay for small molecule activators of the human pregnane X receptor (PXR) signaling pathway (AID 720659; call rule not given here; note: 0% is about no effect)
# [13] = molecular target: Peroxisome proliferator-activated receptor delta (Homo sapiens) (UniProt Q03181); experiment: qHTS assay for small molecule agonists of peroxisome proliferator-activated receptor delta signaling (AID 588534);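 note: 0% = DMSO basal wells and 100% = positive control agonist at 10 µM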
# In short: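 Titration series tested in agonist mode on beta-lactamase reporter cells; 18 hrs at 37 C after a 5 hr pre-incubation. Readout: CCF4 fluorescence, 2 hrs RT. Hill equation gives EC50 and maximal response.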
# [14] = qHTS assay for small molecule antagonists of peroxisome proliferator-activated receptor delta signaling (AID 588535); conditions: HEK293T PPARd-UAS-bla, beta-lactamase FRET ratio, 18 h; 460 nm channel;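 note: cells co-treated with a PPAR-delta agonist as stimulator during compound exposure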
# In short: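 Beta-lactamase reporter read-out (405 nm excitation, 460/530 nm emission) after CCF4 loading for 2 hrs at RT. HEK293T PPAR-delta-UAS-bla cells, 2% charcoal/dextran FBS, compounds for 18 hrs at 37 C. Hill fit gave IC50 and efficacy.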
# [15] = molecular target: Peroxisome proliferator-activated receptor gamma (Homo sapiens) (UniProt P37231); experiment: qHTS assay for small molecule agonists of peroxisome proliferator-activated receptor gamma signaling (AID 588536; active = well fitted curve in the direction sought with a large enough effect in the signal ratio, with a control signal flat, not every such curve was filed as active; the % refers to the signal ratio;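 note: 0% = DMSO basal wells and 100% = rosiglitazone at 2 µM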)
# In short: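 Beta-lactamase reporter read-out: CCF4 fluorescence (ex 405, em 460/530 nm) after 2 h at RT. HEK293 GeneBLAzer cells were treated for 16 h at 37 C. Hill fits gave EC50 and efficacy versus 2 uM rosiglitazone (100%) and DMSO (0%).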
# [16] = molecular target: Vitamin D3 receptor (Homo sapiens) (UniProt P11473); experiment: qHTS assay for small molecule antagonists of vitamin D receptor signaling (AID 588541);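 note: receptor activated by calcitriol during compound treatment; series mostly up to about 77 µM; % is set by controls: 0 for no effect and ±100 for the full control effect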
# In short: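 VDR-UAS-bla HEK293T cells in 2% charcoal-stripped FBS were stimulated with 1-alpha,25-dihydroxyvitamin D3 (3 nM final) plus compound for 16 h at 37 C. The beta-lactamase CCF4 readout was normalized to 50 nM agonist and DMSO, and Hill fits gave IC50.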
# [17] = molecular target: Vitamin D3 receptor (Homo sapiens) (UniProt P11473); experiment: qHTS assay for small molecule agonists of vitamin D receptor signaling (AID 588543);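 note: 0% = DMSO basal and 100% = reference agonist control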
# In short: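 Reporter cells (HEK293T, VDR-UAS-bla) were seeded in medium with 2% charcoal-stripped serum and incubated 5 h, then compounds in concentration series were added for 16 h at 37 °C. Stimulation was scaled between DMSO basal and 50 nM 1α,25-dihydroxyvitamin D3.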
# [18] = qHTS assay for small molecule antagonists of retinoid X receptor alpha signaling (AID 588546; active = well fitted inhibition curve with a large enough effect in the signal ratio, with a control signal flat, not every such curve was filed as active; the % refers to the signal ratio;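 note: cells stimulated with 9-cis-retinoic acid as agonist; % is set by controls: 0 for no effect and ±100 for the full control effect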); conditions: HEK293T RXRa-UAS-bla, beta-lactamase ratio, antagonist mode; measured here: W530 green channel, cytotoxicity proxy
# In short: (§1)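 Beta-lactamase reporter inhibition, read as CCF4 fluorescence ratio (ex 405, em 460/530 nm) after 2 h at RT. HEK293T UAS-bla cells, 2500/well, were stimulated with 9-cis-RA at 500 or 100 nM final alongside test compound for 18 h at 37 C.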
# [19] = molecular target: Retinoic acid receptor RXR-alpha (Homo sapiens) (UniProt P19793); experiment: as above; conditions: HEK293T RXRa-UAS-bla, beta-lactamase ratio, antagonist mode
# In short: as §1
# [20] = molecular target: Thyroid hormone receptor beta (Homo sapiens) (UniProt P10828); experiment: qHTS assay for small molecule antagonists of thyroid hormone receptor beta signaling (AID 588547; active = well fitted inhibition curve with a large enough effect in the signal ratio, with a control signal flat, not every such curve was filed as active; the % refers to the signal ratio;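 note: cells stimulated with 0.4 nM T3 agonist during compound exposure; series mostly up to about 77 µM; % is set by controls: 0 for no effect and ±100 for the full control effect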); conditions: TR-UAS-bla HEK293, beta-lactamase ratio, antagonist mode, 18 h
# In short: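 TR-UAS-bla GripTite HEK293 cells in 2% charcoal/dextran FBS medium; compounds 0.59 nM to 92 uM with T3 at 0.4nM final, 18 h at 37 C. Beta-lactamase read by CCF4 fluorescence (460/530 nm); Hill fits gave IC50 and efficacy.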
# [21] = qHTS assay for small molecule activators of the nuclear factor-kappa B (NF-kB) signaling pathway (AID 651749; active = well fitted activation curve with a large enough effect in the signal ratio; the % refers to the signal ratio; note: series mostly up to about 77 µM; % of control where 0% means no effect); conditions: NF-kB-bla ME-180 cells, beta-lactamase FRET ratio, 16 h; activation: stronger effect = higher value
# In short: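 NF-kB-bla ME-180 cells, 2,000/well; 23 nL compound or DMSO pinned; 16 hr, 37C/5% CO2; beta-lactamase FRET read-out.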
# [22] = qHTS assay for small molecule agonists of the antioxidant response element (ARE) signaling pathway measured by Nrf2-dependant transcriptional activity - cell viability counter screen (AID 720653; active = well fitted curve in the direction sought with a large enough effect in the repeat runs; an effect the other way counts as inactive or inconclusive; note: % is set by controls: 0 for no effect and ±100 for the full control effect); conditions: ARE-bla HepG2 viability, CellTiter-Glo ATP luminescence, 16 h; max response: stronger effect = lower value
# In short: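 ARE-bla HepG2 cells treated with compounds for 16 h at 37C; this counter screen measures viability as intracellular ATP by CellTiter-Glo luminescence after 30 min at room temperature.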
# [23] = qHTS assay for small molecule agonists of retinoid X receptor alpha signaling (AID 588544); conditions: HEK293T RXRa-UAS-bla, beta-lactamase reporter, 18 h; 530 nm emission;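 for activation: 0% = DMSO basal wells and 100% = reference agonist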
# [24] = molecular target: Retinoic acid receptor RXR-alpha (Homo sapiens) (UniProt P19793); experiment: as above
# Chain of Thyroid hormone receptor beta (Homo sapiens) (P10828 whole entry, looked up): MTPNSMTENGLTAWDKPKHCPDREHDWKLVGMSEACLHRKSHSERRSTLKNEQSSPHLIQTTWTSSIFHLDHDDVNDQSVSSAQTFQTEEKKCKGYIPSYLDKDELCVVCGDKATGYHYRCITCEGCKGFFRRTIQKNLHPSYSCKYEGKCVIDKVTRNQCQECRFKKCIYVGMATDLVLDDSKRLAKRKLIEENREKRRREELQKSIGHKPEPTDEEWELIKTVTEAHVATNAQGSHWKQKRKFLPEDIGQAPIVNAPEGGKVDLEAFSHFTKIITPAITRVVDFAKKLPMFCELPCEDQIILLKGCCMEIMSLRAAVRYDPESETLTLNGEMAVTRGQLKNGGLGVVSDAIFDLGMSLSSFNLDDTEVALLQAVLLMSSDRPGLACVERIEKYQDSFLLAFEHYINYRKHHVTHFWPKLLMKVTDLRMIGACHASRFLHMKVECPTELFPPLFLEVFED
# Chain of Peroxisome proliferator-activated receptor alpha (Homo sapiens) (Q07869 whole entry, looked up, the tested form may be a part): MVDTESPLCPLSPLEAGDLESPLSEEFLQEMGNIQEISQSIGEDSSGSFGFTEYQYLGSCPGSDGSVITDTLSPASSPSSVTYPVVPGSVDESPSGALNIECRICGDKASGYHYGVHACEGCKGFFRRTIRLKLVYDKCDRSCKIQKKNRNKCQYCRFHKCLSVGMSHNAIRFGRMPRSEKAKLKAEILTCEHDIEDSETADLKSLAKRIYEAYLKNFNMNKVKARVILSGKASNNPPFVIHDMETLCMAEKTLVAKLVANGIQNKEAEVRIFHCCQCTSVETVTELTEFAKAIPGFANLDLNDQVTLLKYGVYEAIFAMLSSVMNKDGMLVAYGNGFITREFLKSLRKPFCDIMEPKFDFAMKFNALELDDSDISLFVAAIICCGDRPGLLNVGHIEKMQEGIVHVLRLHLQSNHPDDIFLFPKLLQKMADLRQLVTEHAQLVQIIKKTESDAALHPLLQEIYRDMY
# Chain of Vitamin D3 receptor (Homo sapiens) (P11473 whole entry, looked up): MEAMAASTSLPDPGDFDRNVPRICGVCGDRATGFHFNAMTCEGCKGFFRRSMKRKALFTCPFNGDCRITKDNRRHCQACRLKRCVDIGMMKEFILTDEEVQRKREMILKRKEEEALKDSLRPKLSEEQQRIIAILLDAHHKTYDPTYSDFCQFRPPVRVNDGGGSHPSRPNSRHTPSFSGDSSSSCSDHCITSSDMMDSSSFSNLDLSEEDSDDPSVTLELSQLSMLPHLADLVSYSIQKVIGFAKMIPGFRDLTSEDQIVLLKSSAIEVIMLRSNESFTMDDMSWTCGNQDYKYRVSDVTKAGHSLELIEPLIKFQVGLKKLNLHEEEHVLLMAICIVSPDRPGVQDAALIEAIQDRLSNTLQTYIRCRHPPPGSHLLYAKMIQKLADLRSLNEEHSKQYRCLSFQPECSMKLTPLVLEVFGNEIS
# Chain of Bile acid receptor (Homo sapiens) (Q96RI1 whole entry, looked up): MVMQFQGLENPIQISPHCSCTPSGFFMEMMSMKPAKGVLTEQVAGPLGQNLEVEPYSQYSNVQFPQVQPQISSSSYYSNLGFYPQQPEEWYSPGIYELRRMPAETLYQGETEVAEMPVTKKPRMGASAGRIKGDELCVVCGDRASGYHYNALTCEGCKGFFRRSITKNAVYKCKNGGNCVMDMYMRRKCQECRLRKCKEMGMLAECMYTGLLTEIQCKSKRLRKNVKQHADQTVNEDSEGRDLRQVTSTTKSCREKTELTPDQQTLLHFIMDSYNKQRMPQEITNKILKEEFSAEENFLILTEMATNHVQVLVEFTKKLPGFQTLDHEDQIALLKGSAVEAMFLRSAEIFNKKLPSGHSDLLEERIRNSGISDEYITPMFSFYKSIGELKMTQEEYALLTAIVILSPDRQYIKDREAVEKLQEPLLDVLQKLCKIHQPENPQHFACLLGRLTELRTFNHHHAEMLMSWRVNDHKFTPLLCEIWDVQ
# Chain of Glucocorticoid receptor (Homo sapiens) (P04150 whole entry, looked up): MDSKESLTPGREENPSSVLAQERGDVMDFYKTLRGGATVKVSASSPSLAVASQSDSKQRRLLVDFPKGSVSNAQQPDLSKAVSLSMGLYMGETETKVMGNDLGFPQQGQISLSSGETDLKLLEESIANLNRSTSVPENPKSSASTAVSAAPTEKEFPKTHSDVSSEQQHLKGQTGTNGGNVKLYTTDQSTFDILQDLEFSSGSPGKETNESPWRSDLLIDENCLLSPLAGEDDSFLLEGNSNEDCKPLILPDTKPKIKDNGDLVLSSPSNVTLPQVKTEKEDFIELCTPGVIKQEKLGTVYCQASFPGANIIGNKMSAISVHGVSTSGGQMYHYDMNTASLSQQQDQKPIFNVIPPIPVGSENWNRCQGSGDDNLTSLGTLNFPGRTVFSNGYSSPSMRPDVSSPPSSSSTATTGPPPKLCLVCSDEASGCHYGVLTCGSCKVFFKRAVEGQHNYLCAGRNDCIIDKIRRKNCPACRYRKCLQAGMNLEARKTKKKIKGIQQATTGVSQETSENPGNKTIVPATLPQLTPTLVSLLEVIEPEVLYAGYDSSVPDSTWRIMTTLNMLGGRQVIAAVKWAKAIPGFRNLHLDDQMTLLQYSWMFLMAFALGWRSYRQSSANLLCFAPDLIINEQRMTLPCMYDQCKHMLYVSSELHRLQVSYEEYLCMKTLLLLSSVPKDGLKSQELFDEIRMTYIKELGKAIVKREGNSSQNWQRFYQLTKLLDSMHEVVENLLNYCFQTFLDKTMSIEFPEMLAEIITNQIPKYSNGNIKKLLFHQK
# Chain of Peroxisome proliferator-activated receptor delta (Homo sapiens) (Q03181 whole entry, looked up): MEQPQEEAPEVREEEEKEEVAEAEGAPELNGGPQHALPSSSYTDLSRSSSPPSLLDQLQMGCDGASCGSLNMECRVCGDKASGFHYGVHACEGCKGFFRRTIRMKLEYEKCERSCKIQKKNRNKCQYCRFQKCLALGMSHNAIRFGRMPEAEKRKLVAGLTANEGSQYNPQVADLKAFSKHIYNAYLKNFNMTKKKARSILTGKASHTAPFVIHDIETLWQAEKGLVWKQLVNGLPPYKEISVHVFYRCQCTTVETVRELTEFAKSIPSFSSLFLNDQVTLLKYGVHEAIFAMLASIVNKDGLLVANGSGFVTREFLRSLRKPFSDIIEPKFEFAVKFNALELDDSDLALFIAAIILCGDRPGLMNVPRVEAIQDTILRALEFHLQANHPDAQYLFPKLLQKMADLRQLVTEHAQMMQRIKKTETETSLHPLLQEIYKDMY
# Chain of Retinoic acid receptor RXR-alpha (Homo sapiens) (P19793 whole entry, looked up): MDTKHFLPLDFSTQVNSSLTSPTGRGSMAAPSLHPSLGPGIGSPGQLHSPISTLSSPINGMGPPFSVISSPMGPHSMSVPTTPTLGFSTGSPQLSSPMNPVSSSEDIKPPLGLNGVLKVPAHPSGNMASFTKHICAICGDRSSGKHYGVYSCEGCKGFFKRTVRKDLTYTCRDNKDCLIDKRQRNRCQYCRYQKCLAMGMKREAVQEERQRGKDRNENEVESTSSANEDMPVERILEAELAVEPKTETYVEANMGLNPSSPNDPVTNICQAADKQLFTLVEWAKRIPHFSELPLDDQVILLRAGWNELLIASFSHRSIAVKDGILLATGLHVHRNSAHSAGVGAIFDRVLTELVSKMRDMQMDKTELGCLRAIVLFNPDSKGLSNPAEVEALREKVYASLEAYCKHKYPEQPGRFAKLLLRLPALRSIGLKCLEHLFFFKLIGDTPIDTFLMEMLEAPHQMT
# Chain of Peroxisome proliferator-activated receptor gamma (Homo sapiens) (P37231 whole entry, looked up): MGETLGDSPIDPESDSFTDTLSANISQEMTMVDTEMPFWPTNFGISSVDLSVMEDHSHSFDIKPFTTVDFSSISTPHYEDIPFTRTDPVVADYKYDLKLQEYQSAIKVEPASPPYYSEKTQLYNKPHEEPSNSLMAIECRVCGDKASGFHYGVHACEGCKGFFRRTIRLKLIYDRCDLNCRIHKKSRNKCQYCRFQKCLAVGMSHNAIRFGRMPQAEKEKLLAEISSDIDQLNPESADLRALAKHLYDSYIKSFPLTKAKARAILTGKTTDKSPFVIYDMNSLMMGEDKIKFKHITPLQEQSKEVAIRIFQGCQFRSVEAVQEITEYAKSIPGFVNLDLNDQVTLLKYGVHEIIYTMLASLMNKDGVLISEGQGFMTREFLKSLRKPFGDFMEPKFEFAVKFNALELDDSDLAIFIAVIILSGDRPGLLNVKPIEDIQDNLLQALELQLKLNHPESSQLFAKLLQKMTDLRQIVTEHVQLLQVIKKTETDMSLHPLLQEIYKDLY
smiles,measurement,setting,value
C1CC[CH]([Sn]([CH]2CCCCC2)[CH]2CCCCC2)CC1,activation,[1],0.852% (inactive)
same,activation,[2],-10.4% (inactive)
same,Potency,[3],inactive
same,Potency,[4],inactive
same,Potency,[5],19.3 µM (active)
same,activation,[6],-8.17% (inactive)
same,activation,[7],3.62% (inactive)
same,max response,[8],-0.731% (inactive)
same,Potency,[9],13.7 µM (active)
same,Potency,[10],31.6 µM (active)
same,Potency,[11],39.8 µM (active)
same,outcome,[12],inactive
CN(C)CCCCl,activation,[1],-3.17% (inactive)
Cc1ccc2c(c1[N+](=O)[O-])C(=O)c1ccccc1C2=O,activation,[1],-4.5% (inactive)
CCCCCCCCCCCC[N+](C)(C)C,activation,[1],0.368% (inactive)
CCCCCCc1ccc(-c2ccc(C#N)cc2)cc1,activation,[1],-1.9% (inactive)
OCC(O)CO,activation,[1],-1.04% (inactive) and -2.12% (inactive)
O=P(Oc1ccccc1)(Oc1ccccc1)Oc1ccccc1,activation,[1],1.95% (inactive)
same,activation,[2],6.86% (inactive)
same,Potency,[3],inactive
same,outcome,[13],inactive
same,max response,[14],29%
same,Potency,[15],inactive
same,Potency,[16],inactive
same,outcome,[17],inactive
same,Potency,[4],inactive
same,max response,[18],0.157%
same,max response,[19],-15.3% (inactive)
same,activity change % (negative = inhibition),[20],-5.53% (inactive)
same,activation,[6],-5.18% (inactive)
same,activation,[21],-2% (inactive)
same,activation,[7],2.98% (inactive)
same,max response,[8],-0.776% (inactive)
same,Potency,[9],inactive
same,max response,[22],-2.38% (inactive)
same,max response,[10],-15.7% (inactive)
same,Potency,[11],inactive
CSC1=N[C@@](C)(c2ccccc2)C(=O)N1Nc1ccccc1,activation,[1],1.54% (inactive)
same,activation,[2],0.812% (inactive)
same,outcome,[13],inactive
same,outcome,[17],inactive
same,max response,[23],25.5%
same,Potency,[24],inactive
same,Potency,[4],inactive
same,activity change % (negative = inhibition),[20],-28.6% (inactive)
same,Potency,[5],6.86 µM (active)
same,activation,[7],-5.24% (inactive)
same,max response,[8],-0.163% (inactive)
same,Potency,[9],inactive
same,max response,[10],-18% (inactive)
same,Potency,[11],inactive
